ADAM17 inh: inhibitors of human ADAM17. P78536. recombinant ADAM17, EDANS/DABCYL FRET peptide cleavage. inhibition, % at 6.95 µM. 370,000 compounds, 0.83% hits;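 active means inhibition above the mean of compounds lying between control limits plus 3 SD, set per campaign, cut at about 8.5% in these data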
Target sequence (P78536 215-824 limits assumed): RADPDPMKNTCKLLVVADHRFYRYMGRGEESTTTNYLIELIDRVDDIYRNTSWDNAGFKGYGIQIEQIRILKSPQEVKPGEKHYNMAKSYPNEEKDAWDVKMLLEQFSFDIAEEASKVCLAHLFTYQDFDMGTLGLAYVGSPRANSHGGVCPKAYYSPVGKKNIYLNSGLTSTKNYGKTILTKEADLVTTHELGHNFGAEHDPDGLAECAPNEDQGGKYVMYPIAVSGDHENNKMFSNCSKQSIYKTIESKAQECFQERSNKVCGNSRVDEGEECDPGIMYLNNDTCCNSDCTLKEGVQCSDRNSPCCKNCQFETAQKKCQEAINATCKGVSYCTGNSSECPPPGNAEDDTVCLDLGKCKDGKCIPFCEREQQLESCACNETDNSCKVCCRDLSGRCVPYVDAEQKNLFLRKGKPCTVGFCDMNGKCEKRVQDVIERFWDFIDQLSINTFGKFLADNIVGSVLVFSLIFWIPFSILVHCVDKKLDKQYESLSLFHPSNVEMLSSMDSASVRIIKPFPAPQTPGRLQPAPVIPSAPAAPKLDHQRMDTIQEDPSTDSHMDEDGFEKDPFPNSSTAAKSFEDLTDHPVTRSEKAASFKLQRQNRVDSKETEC
MPTP block: inhibitors of mitochondrial permeability transition pore; isolated mouse mitochondria, Ca2+ swelling absorbance, 30 min; inhibition, % at 10 µM; 360,000 compounds, 1.4% hits;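 active means inhibition of 50% or more, scaled per plate between neutral and stimulator controls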
KLK7 zymogen act: activators of human kallikrein-7 zymogen. P49862. purified proKLK7, EDANS-DABCYL substrate fluorescence; 100% is mature enzyme control, 0% vehicle. activation, % at 7 µM. 370,000 compounds, 0.9% hits;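 active means activation above the mean of all tested compounds plus 3 SD, computed per campaign excluding outliers beyond control limits, cut at about 13% in these data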
rCAG RNA binder: molecules binding r(CAG) RNA repeats | r(CAG) RNA repeat, TO-PRO-1 dye displacement fluorescence | 370,000 compounds, 1.3% hits | inhibition, % at 3 µM | AID 651821;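 active means inhibition above the plate cutoff, the mean of all test compounds on that plate plus 3 SD, cut at about 35% in these data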;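 further: higher means more dye released from RNA so lower well fluorescence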
ADAM10 inh: inhibitors of human ADAM10; inhibition, % at 7 µM; 370,000 compounds, 0.62% hits; AID 720582; recombinant ADAM10, EDANS/DABCYL FRET peptide cleavage, 3 h;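 active means inhibition above a per-campaign cutoff equal to the mean of compounds falling between control-based bounds plus 3 SD, cut at about 20% in these data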
DSG3 Ab inh: inhibitors of pemphigus antibody binding to human desmoglein-3 | DSG3-coupled beads, scFv-anti-DSG3-GFP binding, flow cytometry; hits give low values | binding (percent of control), % at 10 µM | 310,000 compounds, 0.48% hits | AID 588358;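 active means binding more than 3 SD below its plate's average and above zero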;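 further: hits lower antibody fragment binding to DSG3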
Large screens that a line does not name were inactive. In the library only some 4.7% were active in any assay of this set; here they are far more common.

O=C(CCCN1C(=O)/C(=C/c2ccccc2Cl)SC1=S)NNC(=O)c1ccc(Cl)cc1Cl	ADAM10 inh 20.8
CCc1ccc(S(=O)(=O)/N=C2\C=C(Nc3ccc(C(=O)O)cc3)C(=O)c3ccccc32)cc1	rCAG RNA binder 89
O=C(Nc1sc2c(c1C(=O)O)CCCC2)c1cccc(Cl)c1	rCAG RNA binder 84
CC1=C(C#N)C(=O)NC(=O)/C1=C\c1ccc(-c2cc(C)c(C)cc2[N+](=O)[O-])o1	rCAG RNA binder 55.3
N#Cc1cc(N2CCCCC2)c([N+](=O)[O-])cc1C#N	none
O=C(O)CN1C(=O)/C(=C\C(Br)=C\c2ccccc2)SC1=S	rCAG RNA binder 49.7
CCOC(=O)c1cc2c(C)nn(-c3ccccc3)c2s1	DSG3 Ab inh -30
O=c1c2c(n3nnnc3n1Cc1ccc(Cl)cc1)-c1ccccc1CC21CCCC1	none (no result: MPTP block, DSG3 Ab inh)
COc1ccc(C(=O)NCC(=O)OCc2ccc([N+](=O)[O-])cc2)cc1	none
COc1ccc2[nH]c3c(c2c1)CCN1C(=O)C(CC(=O)NCCCn2ccnc2)C[C@H](C(=O)N2CCOCC2)[C@@]31CCC1CCCC1 (stereo partly drawn)	none
COc1cc2c(cc1OC)C(C)N(C(=O)/C=C/c1cc(OC)c(OC)c(OC)c1)CC2 (stereo not drawn)	DSG3 Ab inh 82
Cn1c(N)c(C(=O)COC(=O)C2Cc3ccccc3CN2S(C)(=O)=O)c(=O)n(C)c1=O (stereo not drawn)	DSG3 Ab inh 76
COc1ccc(C(=O)Nc2ccc(Oc3ncnc4sc(-c5ccccc5)cc34)cc2)cc1OC	DSG3 Ab inh -207
COc1ccc(O)c(/C=N/n2c(-c3ccco3)csc2=Nc2cccnc2)c1	DSG3 Ab inh 1.2
COc1ccc(N2C(=O)c3n[nH]c(C(C)C)c3C2c2ccc(F)cc2)cc1 (stereo not drawn)	none (no result: MPTP block, DSG3 Ab inh)
O=C(Nc1nc(-c2ccccc2)c(C(=O)c2ccccc2)s1)c1ccc(S(=O)(=O)N2CCCC2)cc1	DSG3 Ab inh -1.0
CSc1nc(Cc2ccccc2)cc(=O)[nH]1	DSG3 Ab inh 61
CCOc1ccccc1Nc1cc(C)c2cccc(C)c2n1	none
CCCCc1c(-c2ccccc2OC)ncn1Cc1ccc(C(C)(C)C)cc1	none (no result: MPTP block, DSG3 Ab inh)
CCOC(=O)N1CCN(C(=O)C[C@@H]2C[C@@]3(C(=O)OCC)CCC=C3N(Cc3ccc(Cl)cc3Cl)C2=O)CC1	none (no result: DSG3 Ab inh)
Cc1ccc2oc(-c3ccc(NC(=O)CC(C)C)cc3)nc2c1	DSG3 Ab inh -15
C=C(C)C(=O)Nc1cccc(C2=NOC3(C2)C[C@@H](C(N)=O)N(C(=O)/C=C/C=C/C)C3)c1 (stereo partly drawn)	DSG3 Ab inh 90
CC(C)C[C@H]1COc2cc(Br)ccc2S(=O)(=O)N1Cc1cccc(Cl)c1	none (no result: MPTP block, DSG3 Ab inh)
CN(Cc1nc2ccccc2n1C)C(=O)c1ccco1	none
O=C(NC(=S)Nc1ccc(N2CCOCC2)cc1)c1ccc(Cl)cc1	DSG3 Ab inh 72.7
O=C(Nc1nc(-c2cccnc2)cs1)c1ccc([N+](=O)[O-])cc1	DSG3 Ab inh 29.3
CN(C)S(=O)(=O)c1ccc(C(=O)Nc2nc(-c3ccccc3)c(C(=O)c3ccccc3)s2)cc1	none
CCOc1cccc(-c2nn(-c3ccccc3)cc2/C=C(/C#N)C(=O)NCCCn2ccnc2)c1	DSG3 Ab inh 97
O=C(N[C@H](C(=O)N1CCC[C@H]1C(=O)NC1CCCC1)C1CCCCC1)c1ccccn1	none (no result: MPTP block, DSG3 Ab inh)
CC(C)(C)NS(=O)(=O)c1ccc(NC(=O)c2cc(-c3ccccc3)nc3ccccc23)cc1	DSG3 Ab inh 65
CCc1noc(C)c1C(=O)N(C)CC(=O)Nc1ccccc1C(F)(F)F	DSG3 Ab inh 7.5
N#C/C(=C\c1ccc(/C=C(/C#N)c2nn(CCO)c(N)c2C#N)cc1)c1nn(CCO)c(N)c1C#N	DSG3 Ab inh 86
COc1ccc(OC)c(/C=N/NC(=S)NCCc2ccccc2)c1	DSG3 Ab inh 61.8
CCNC(=S)N=Nc1c(O)[nH]c2ccc([N+](=O)[O-])cc12	DSG3 Ab inh 39.8
COC(=O)C1=C(C)N(C)C(=NCc2ccccc2C(F)(F)F)NC1c1ccc(Cl)cc1 (stereo not drawn)	none (no result: MPTP block, DSG3 Ab inh)
Cn1nc(CC(=O)Nc2ccc3c(c2)OCCO3)c2ccccc2c1=O	DSG3 Ab inh inconclusive
CCSc1nc2c(c(=O)[nH]1)C(c1ccccn1)C1=C(CC(C)(C)CC1=O)N2 (stereo not drawn)	KLK7 zymogen act 32 (no result: DSG3 Ab inh)
CCOc1ccc(N2C(=O)C3Sc4[nH]c(=O)sc4C(/C=C/c4ccccc4)C3C2=O)cc1 (stereo not drawn)	rCAG RNA binder 57.2
COc1ccc(C(=O)NCc2nnc(SCC(=O)N3CCc4ccccc43)n2C2CCCCC2)cc1	DSG3 Ab inh 89.0
Cc1ccccc1CNc1ncnc2cc(Cl)ccc12	none
C/C=C(\C)C(=O)Nc1cccc(C2=NOC3(C2)C[C@@H](C(N)=O)N(C(=O)/C(C)=C/C)C3)c1 (stereo partly drawn)	none
Cn1cc(CN2CCCC(C(=O)Nc3cccc(-n4cccn4)c3)C2)cn1 (stereo not drawn)	none (no result: DSG3 Ab inh)
O=C(O)CN1C(=O)/C(=C\c2ccc(OC(=O)c3ccco3)cc2)SC1=S	none
CCCc1cc(=O)oc2c(C)c(OCC(=O)Nc3cccnc3)ccc12	none (no result: DSG3 Ab inh)
S=C(NCCCc1ccccc1)Nc1ccccc1	none
COCC(C)n1c(C)cc(C(=O)COC(=O)c2nn(C)c(=O)c3ccccc23)c1C (stereo not drawn)	DSG3 Ab inh 63.5
CCOC(=O)c1c(C)[nH]c(C(=O)N/N=C/c2cccc(OC)c2)c1C	none
COC(=O)C1(C(=O)OC)C2CCCCC2N(S(=O)(=O)c2ccc(C)cc2)[C@@H]1CC(C)=O (stereo partly drawn)	none (no result: DSG3 Ab inh)
O=S1(=O)c2ccc(N3CC[C@@H](O)C3)cc2O[C@H]2CCN1C2	none (no result: MPTP block, DSG3 Ab inh)
COc1ccc(C(CNC(=O)c2ccc(NS(=O)(=O)c3ccc(F)c(C)c3)cc2)N2CCCC2)cc1 (stereo not drawn)	none
Cc1ccc2nc(-c3ccc(F)cc3)c(Cc3cccc(F)c3)n2c1	none (no result: MPTP block, DSG3 Ab inh)
O=C(/C=C/c1ccccc1)c1c[nH]c2ccccc12	DSG3 Ab inh 64
Cc1ccc(/C=C2/SC(=S)N(C3CCCCC3)C2=O)o1	rCAG RNA binder 55
CC1CCCN(Cc2c(O)ccc3c4c(c(=O)oc23)CCCC4)C1 (stereo not drawn)	KLK7 zymogen act 101
COc1cccc(/C=N/NC(=S)NCCc2ccccc2)c1OC	DSG3 Ab inh 70.4
O=C(CNC(=O)c1ccc(Br)cc1)N=Nc1c(O)[nH]c2ccc([N+](=O)[O-])cc12	DSG3 Ab inh 35.0
O=C(Nc1nc(-c2ccccc2)cs1)C1CCCN(S(=O)(=O)c2ccccc2)C1 (stereo not drawn)	ADAM17 inh 9.4
Cn1nc(-c2ccc(Cl)cc2)c2cc(C(=O)N3CCN(c4ccccn4)CC3)sc21	DSG3 Ab inh -3.6 (no result: ADAM17 inh, KLK7 zymogen act, rCAG RNA binder, ADAM10 inh)

Bioassay records as filed in PubChem.
